PubChem BioAssay (Tox21)
Inconclusive results are not listed. Active and inactive are the calls of the source. Unless noted, calls come from the whole dose curve; as a rule, active = well fitted curve in the direction sought with a large enough effect in the repeat runs; inconclusive = weak or mixed curves; inactive = no such curve, though single readings can be large; an effect the other way counts as inactive or inconclusive.

What was measured:
[1] = qHTS assay to identify small molecule HDAC inhibitors - cell viability counter screen (AID 1259365); note: series mostly up to about 92 µM; nearly all actives have a fitted effect of over 50% in size
In short: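 CellTiter-Glo luminescence (30 min, room temperature) reported viability after a 2 h compound exposure at 37 C. Cells: wild-type HCT-116, 1,500 per well, seeded the night before.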

[2] = qHTS assay to identify small molecule agonists of the sonic hedgehog signaling (Shh) pathway - cell viability counter screen (AID 1259366); note: nearly all actives have a fitted effect of over 50% in size
In short: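 Cytotoxicity counter screen: CellTiter-Fluor reagent added after 23 h compound exposure, then 1 h at 37C and fluorescence read. Cells were 3T3 Gli1-Luc, seeded 2,000 per well and dosed 4 h post-plating.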

[3] = qHTS assay to identify small molecule antagonists of the sonic hedgehog signaling (Shh) pathway - cell viability counter screen (AID 1259367); note: nearly all actives have a fitted effect of over 55% in size
In short: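 Cytotoxicity was assessed in parallel with Shh reporter activity by measuring live-cell protease fluorescence (CellTiter-Fluor) in NIH/3T3 cells stably carrying Gli1-Luc, treated with compound under conditioned medium stimulation for 23 hr plus 1 hr reagent incubation.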

[4] = qHTS assay to identify small molecule agonists of the sonic hedgehog signaling (Shh) pathway (AID 1259368; calls by dose curve;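 note: NIH/3T3-derived 3T3Gli1-Luc cells carrying a stable Gli1-driven firefly luciferase reporter; series mostly up to about 92 µM; nearly all actives have a fitted effect of over 15% in size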)
In short: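 Hedgehog pathway agonism scored by increased firefly luciferase luminescence in 3T3Gli1-Luc cells treated 24 hr at 37 C; detection used a 30 min room-temperature reagent incubation.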

[5] = qHTS assay to identify small molecule antagonists of the sonic hedgehog signaling (Shh) pathway (AID 1259369; calls by dose curve; note: nearly all actives have a fitted effect of over 45% in size)
In short: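 NIH/3T3 stable Gli1-Luc clone, 2,000 cells/well, 4hr settle; cpd + conditioned medium 24hr; Luc reagent 30min RT; luminescence.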

[6] = qHTS assay to identify small molecule agonists of the androgen receptor (AR) signaling pathway in the presence of an antagonist - cell viability counter screen (AID 1259379);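 note: MDA-kb2 human breast cancer cells carrying an MMTV luciferase reporter; series mostly up to about 92 µM; nearly all actives have a fitted effect of over 25% in size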
In short: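 MDA-kb2 viability measured by CellTiter-Fluor fluorescence in the same wells as the luciferase signal; nilutamide 3.0uM final; 15-point compound titration; 16 hr at 37C.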

[7] = qHTS assay to identify small molecule agonists of the estrogen receptor beta (ER-beta) signaling pathway - cell viability counter screen (AID 1259380); note: nearly all actives have a fitted effect of over 30% in size
In short: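 Measured: luminescence from CellTiter-Glo after 30 min at room temperature, added to wells already read for the LiveBLAzer FRET reporter (2 hr substrate); ER-beta-UAS-bla HEK293T cells had 16 hr compound treatment at 37C, 5% CO2.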

[8] = molecular target: Estrogen receptor beta (Homo sapiens) (UniProt Q92731); test: qHTS assay to identify small molecule agonists of the estrogen receptor beta (ER-beta) signaling pathway (AID 1259377; active = well fitted activation curve with a large enough effect in the signal ratio in the repeat runs, not every such curve was filed as active; the % refers to the signal ratio; note: potency is the fitted concentration of half-maximal effect)
Estrogen receptor beta (Homo sapiens), sequence (Q92731 whole entry, looked up): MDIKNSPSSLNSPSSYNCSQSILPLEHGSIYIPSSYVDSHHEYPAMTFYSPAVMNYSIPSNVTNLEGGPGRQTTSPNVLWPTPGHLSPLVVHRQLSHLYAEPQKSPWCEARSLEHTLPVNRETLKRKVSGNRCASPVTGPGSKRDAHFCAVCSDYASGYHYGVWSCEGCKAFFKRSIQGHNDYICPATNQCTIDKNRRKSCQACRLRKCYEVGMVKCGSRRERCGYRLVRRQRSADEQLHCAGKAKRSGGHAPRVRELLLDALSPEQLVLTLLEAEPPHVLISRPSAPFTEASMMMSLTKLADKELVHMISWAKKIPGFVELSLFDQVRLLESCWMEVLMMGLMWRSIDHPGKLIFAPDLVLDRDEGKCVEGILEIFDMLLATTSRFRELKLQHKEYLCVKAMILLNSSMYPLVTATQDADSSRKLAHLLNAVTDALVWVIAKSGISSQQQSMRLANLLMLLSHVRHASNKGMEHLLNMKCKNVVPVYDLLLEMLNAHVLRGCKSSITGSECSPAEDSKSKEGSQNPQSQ
In short: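 Ratiometric beta-lactamase FRET read-out came after 2 h substrate loading at room temperature. It followed 16 h compound treatment at 37C of GripTite HEK293T cells carrying a UAS-bla reporter, plated in 2% charcoal-stripped FBS medium.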

[9] = molecular target: Androgen receptor (Homo sapiens) (UniProt P10275); test: qHTS assay to identify small molecule agonists of the androgen receptor (AR) signaling pathway in the presence of an antagonist (AID 1259381; calls by dose curve; note: nearly all actives have a fitted effect of over 15% in size)
Androgen receptor (Homo sapiens), sequence (P10275 whole entry, looked up): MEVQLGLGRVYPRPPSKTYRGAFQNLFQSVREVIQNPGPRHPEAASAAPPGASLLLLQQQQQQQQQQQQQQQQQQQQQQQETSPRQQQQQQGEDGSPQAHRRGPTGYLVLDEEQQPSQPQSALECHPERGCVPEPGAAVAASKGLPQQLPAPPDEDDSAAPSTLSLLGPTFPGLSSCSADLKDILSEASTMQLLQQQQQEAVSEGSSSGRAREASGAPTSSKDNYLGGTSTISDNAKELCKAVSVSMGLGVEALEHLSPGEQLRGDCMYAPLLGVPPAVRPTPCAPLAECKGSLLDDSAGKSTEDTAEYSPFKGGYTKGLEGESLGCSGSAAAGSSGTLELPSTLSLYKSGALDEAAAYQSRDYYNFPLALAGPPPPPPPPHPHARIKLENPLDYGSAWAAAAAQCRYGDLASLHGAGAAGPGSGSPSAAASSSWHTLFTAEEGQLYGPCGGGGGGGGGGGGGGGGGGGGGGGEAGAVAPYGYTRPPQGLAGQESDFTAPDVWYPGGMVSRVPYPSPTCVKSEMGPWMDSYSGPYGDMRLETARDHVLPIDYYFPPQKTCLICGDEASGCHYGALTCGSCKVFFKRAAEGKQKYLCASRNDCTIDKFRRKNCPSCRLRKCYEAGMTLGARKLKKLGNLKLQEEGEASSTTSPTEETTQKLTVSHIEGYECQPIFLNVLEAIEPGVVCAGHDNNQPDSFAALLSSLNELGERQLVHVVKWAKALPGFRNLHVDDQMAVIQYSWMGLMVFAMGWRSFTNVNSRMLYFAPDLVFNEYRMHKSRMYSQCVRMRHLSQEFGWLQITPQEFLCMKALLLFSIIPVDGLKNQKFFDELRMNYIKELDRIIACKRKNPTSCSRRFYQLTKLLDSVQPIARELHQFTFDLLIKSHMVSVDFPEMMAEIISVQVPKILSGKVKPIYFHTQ
In short: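 Luminescent ONE-Glo read, 30min at room temperature, follows 16hr compound exposure (15 concentrations) of MDA-kb2 cells at 37C, 0% CO2, with nilutamide added at 3.0uM final.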

[10] = molecular target: Estrogen receptor beta (Homo sapiens) (UniProt Q92731); test: qHTS assay to identify small molecule antagonists of the estrogen receptor beta (ER-beta) signaling pathway (AID 1259378; active = well fitted inhibition curve with a large enough effect in the signal ratio in the repeat runs, not every such curve was filed as active; the % refers to the signal ratio)
In short: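 ER-beta-UAS-bla HEK293T (GripTite) cells in 2% charcoal-stripped FBS medium were preincubated 6 hr at 37C, dosed with compound, then stimulated with 1 nM E2 (final) for 16 hr; beta-lactamase reporter read by B/G FRET fluorescence after 2 hr substrate loading.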
% is set by controls: 0 for no effect and ±100 for the full control effect.

CNCCc1ccccn1
inactive: outcome [1] | outcome [2] | outcome [3] | outcome [4] | Potency [5] | outcome [6] | Potency [7]

CC(=O)O[C@@H]1CC2C3CCc4cc(OC(=O)c5ccccc5)ccc4C3CCC2(C)[C@H]1OC(C)=O (some centres undefined)
active: Potency [8] 13.3 nM
inactive: outcome [1] | outcome [2] | outcome [3] | outcome [4] | Potency [5] | outcome [6] | outcome [9]

CC(=O)SC[C@@H](C)C(=O)N1CCC[C@H]1C(=O)N[C@@H](Cc1ccccc1)C(=O)O
inactive: outcome [1] | outcome [2] | outcome [3] | outcome [4] | Potency [5] | outcome [6] | Potency [7]

CCCCCCC(=O)c1ccccc1
inactive: outcome [1] | outcome [2] | outcome [3] | outcome [4] | Potency [5] | outcome [10] | outcome [6] | Potency [7]

CCCCCC(=O)CC
inactive: outcome [1] | outcome [2] | outcome [3] | outcome [4] | Potency [5] | outcome [6] | Potency [7]

CC(=O)Oc1ccc(C(C)=O)cc1
inactive: outcome [1] | outcome [2] | outcome [3] | outcome [4] | Potency [5] | outcome [6] | Potency [7]

CCCCCCC(O)CO (centres undefined)
inactive: outcome [1] | outcome [2] | outcome [3] | outcome [4] | Potency [5] | outcome [10] | outcome [6] | Potency [7]

CCCCCCCOC(C)=O
inactive: outcome [1] | outcome [2] | outcome [3] | outcome [4] | Potency [5] | outcome [6] | Potency [7]

Cc1ccc(OC(=O)CC(C)C)cc1
inactive: outcome [1] | outcome [2] | outcome [3] | outcome [4] | Potency [5] | outcome [6] | Potency [7]

CCC(=O)OCCOc1ccccc1
inactive: outcome [1] | outcome [2] | outcome [3] | outcome [4] | Potency [5] | outcome [6] | Potency [7]

CCN(CC)CC
inactive: outcome [1] | outcome [2] | outcome [3] | outcome [4] | Potency [5] | outcome [6] | Potency [7]

Cc1cc2c(cc1CC(=O)c1sccc1S(=O)(=O)Nc1onc(C)c1Cl)OCO2
inactive: outcome [1] | outcome [2] | outcome [3] | outcome [4] | Potency [5] | outcome [10] | outcome [6]

CC1(C)C(=O)C(C)(C)C1=O
inactive: outcome [1] | outcome [2] | outcome [3] | outcome [4] | Potency [5] | outcome [6] | Potency [7] | outcome [9]

COCc1nnc(-c2ccc[n+]([O-])c2)n1-c1c(Cl)c(Cl)cc2[nH]c(=O)c(=O)[nH]c12
inactive: outcome [1] | outcome [2] | outcome [3] | outcome [4] | Potency [5] | outcome [10] | outcome [6] | Potency [7] | outcome [9]

CO/N=C(\C(=O)O)c1csc(NC(=O)CCl)n1
inactive: outcome [1] | outcome [2] | outcome [3] | outcome [4] | Potency [5] | outcome [6] | Potency [7]

CC(=O)Nc1ccc(OCCOCCOc2ccc(NC(C)=O)cc2)cc1
inactive: outcome [1] | outcome [2] | outcome [3] | outcome [4] | Potency [5] | outcome [6] | Potency [7]

NNC(=O)CCCCC(=O)NN
inactive: outcome [1] | outcome [2] | outcome [3] | outcome [4] | Potency [5] | outcome [6] | Potency [7]

COC(C)(C)CC(C)=O
inactive: outcome [1] | outcome [2] | outcome [3] | outcome [4] | Potency [5] | Potency [8] | outcome [6] | Potency [7] | outcome [9]

Cc1ccccc1C#N
inactive: outcome [1] | outcome [2] | outcome [3] | outcome [4] | Potency [5] | outcome [6] | Potency [7]

N=C(N)N
inactive: outcome [1] | outcome [2] | outcome [3] | outcome [4] | Potency [5] | outcome [6] | Potency [7]

COc1cc(NS(=O)(=O)c2ccc(N)cc2)ncn1
inactive: outcome [1] | outcome [2] | outcome [3] | outcome [4] | Potency [5] | outcome [6] | Potency [7]

Cc1ccc(S(=O)(=O)NC(=O)NN2CC3CCCC3C2)cc1 (centres undefined)
inactive: outcome [1] | outcome [2] | outcome [3] | outcome [4] | Potency [5] | outcome [6] | Potency [7]

NS(=O)(=O)c1cc2c(cc1C(F)(F)F)NCNS2(=O)=O
inactive: outcome [1] | outcome [2] | outcome [3] | outcome [4] | Potency [5] | outcome [6] | Potency [7]

C[C@@H]1CC[C@@]2(OC1)O[C@H]1C[C@H]3[C@@H]4CC[C@H]5C[C@@H](O)CC[C@]5(C)[C@H]4CC(=O)[C@]3(C)[C@H]1[C@@H]2C
inactive: activity change, negative = cytotoxicity [1] 4.19% [at 8.39 µM] | viability change, negative = cytotoxic [2] -4.38% [at 8.39 µM] | viability change, negative = cytotoxic [3] 0.938% [at 8.39 µM] | activity change [4] -0.0264% [at 8.39 µM] | activity change, negative = inhibition [5] 0.87% [at 8.39 µM] | activity change, negative = cytotoxicity [6] 0.258% [at 8.39 µM] | activity change, negative = cytotoxicity [7] 3.8% [at 8.39 µM]

Cc1cccc(N)n1
inactive: outcome [1] | outcome [2] | outcome [3] | outcome [4] | Potency [5] | outcome [10] | outcome [6] | Potency [7]

CCCc1ccc(O)c(OC)c1
inactive: outcome [1] | outcome [2] | outcome [4] | Potency [5] | outcome [6] | Potency [7]

CC(C)(C)C(=O)CCc1ccc(Cl)cc1
inactive: outcome [1] | outcome [2] | outcome [4] | Potency [5] | Potency [8] | outcome [10] | outcome [6] | Potency [7]

C[C@@H]1CCC[C@H](C)N1CCCC(O)(c1ccccc1)c1ccccn1 (some centres undefined)
inactive: outcome [1] | outcome [2] | outcome [4] | Potency [5] | Potency [8] | outcome [10] | outcome [6] | Potency [7] | outcome [9]

COC(=O)c1ccc(C(=O)O)cc1
inactive: outcome [1] | outcome [2] | outcome [4] | Potency [5] | Potency [8] | outcome [10] | outcome [6] | Potency [7]

C[C@@H](CN1CC(=O)NC(=O)C1)N1CC(=O)NC(=O)C1
inactive: outcome [1] | outcome [2] | outcome [3] | outcome [4] | Potency [8] | outcome [10] | outcome [6] | Potency [7] | outcome [9]
